# Screening results deposited in PubChem by several laboratories.
# MEKK3 PB1 HTS: raises or lowers MEK5 binding to the human MEKK3 PB1 domain | Q99759 | hit rate 1.4% among 290,000 | bead-based flow cytometry, Alexa488-MEK5 binding to MEKK3; actives lie on both sides; 0 = blocked by unlabeled MEK5, 100 = vehicle | binding response (% of control), % at 10 µM;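 active = binding response more than 3 SD above or below the average of its plate-row segment, actives on both sides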;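 note: Alexa488 bead fluorescence after subtracting the streptavidin-only scavenger bead signal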
# Target sequence (Q99759 whole entry, looked up, the tested form may be a part): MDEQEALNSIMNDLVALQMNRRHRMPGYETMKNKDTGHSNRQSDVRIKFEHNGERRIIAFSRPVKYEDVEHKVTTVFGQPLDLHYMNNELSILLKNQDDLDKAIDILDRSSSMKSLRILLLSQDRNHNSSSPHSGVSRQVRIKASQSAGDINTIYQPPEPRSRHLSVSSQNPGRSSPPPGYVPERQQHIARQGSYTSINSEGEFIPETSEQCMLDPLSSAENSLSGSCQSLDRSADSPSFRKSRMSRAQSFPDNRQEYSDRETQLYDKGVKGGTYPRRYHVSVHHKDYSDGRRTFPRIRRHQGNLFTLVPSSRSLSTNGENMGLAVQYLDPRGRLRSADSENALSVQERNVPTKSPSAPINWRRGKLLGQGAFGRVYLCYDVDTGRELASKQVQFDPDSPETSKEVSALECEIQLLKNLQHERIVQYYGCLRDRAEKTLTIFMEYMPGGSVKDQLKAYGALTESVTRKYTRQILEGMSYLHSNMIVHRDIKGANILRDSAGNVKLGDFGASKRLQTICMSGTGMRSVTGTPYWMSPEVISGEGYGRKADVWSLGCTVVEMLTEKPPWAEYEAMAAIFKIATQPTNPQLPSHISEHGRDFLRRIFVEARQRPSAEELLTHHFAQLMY
# MEKK2wt PB1 HTS: raises or lowers MEK5 binding to wildtype human MEKK2 PB1 domain | binding response (% of control), % at 10 µM | Q9Y2U5 | AID 1531 | hit rate 1.1% among 290,000 | bead flow cytometry, Alexa488-MEK5 binding to MEKK2 WT; actives lie on both sides; in the data active = binding response below about 67% or above about 130%
# MEKK2 mut-MEK5: signal of MEK5 binding to mutant human MEKK2 PB1 domain; bead flow cytometry, Alexa488-MEK5 binding to MEKK2 mutant; hit rate 0.35% among 290,000; percent response, % at 10 µM; AID 1530; in the data active = percent response above about 24%, passing the limit was not always enough
# PREPL inhibitor: inhibits the human prolyl oligopeptidase-like enzyme; Q4J6C6; recombinant PREPL, fluorescence polarization activity-based probe; inhibition, % at 5.96 µM; hit rate 0.68% among 320,000; AID 2751; in the data active = inhibition above about 43%;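 note: 0% = enzyme with DMSO and 100% = wells lacking enzyme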
# ATG4B inhibitor: ATG4B (human) cysteine protease inhibition | Q9Y4P1 | ATG4B cleavage of LC3-PLA2, NBD-HPC fluorescence, 1 h | inhibition, % at 8.33 µM | hit rate 0.51% among 340,000 | AID 504462; in the data active = inhibition above about 40%
# UBC13 inh: human UBC13 polyubiquitination inhibition | P61088 | UBC13 polyubiquitin chain formation, TR-FRET | inhibition, % at 20 µM | hit rate 0.47% among 330,000; in the data active = inhibition above about 45%, passing the limit was not always enough
# MEKK2wt confirm: raises or lowers MEK5 binding to wildtype human MEKK2, retest; bead flow cytometry, Alexa488-MEK5 binding to MEKK2 WT; actives lie on both sides; shares compounds with MEKK3 PB1 HTS; hit rate 2.4% among 5,900; binding response (% of control), % at 10 µM; in the data active = binding response below about 16% or above about 210%; inactive = in between
# MEKK2mut-MEK5: signal of MEK5 binding to mutant human MEKK2, retest; shares compounds with MEKK3 PB1 HTS; bead flow cytometry, Alexa488-MEK5 binding to MEKK2 mutant; percent response, % at 10 µM; hit rate 2% among 5,900; AID 1893; in the data active = percent response mostly above about 71%, no sharp cut-off; inactive = mostly below about 38%;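 note: higher means compound restores mutant binding toward wildtype level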
# MEKK3-MEK5 inh: confirmation of inhibitors of MEK5 binding to human MEKK3 | shares compounds with MEKK3 PB1 HTS | bead flow cytometry, Alexa488-MEK5 binding to MEKK3; active compounds read low | binding response (% of control), % at 10 µM | hit rate 1.8% among 5,900;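 active = binding response below 72% of control, or above a set upper limit, though filed actives all read lower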;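 note: 100% = DMSO only wells and 0% = binding blocked by excess unlabeled MEK5; lower values mean stronger disruption of MEK5 binding to MEKK3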
# * = called active by the depositor; x = no result given; [ ] = dose if it differs, or a comment. Sampled rows, rich in hits. Any-hit rate of the full collection: about 3.1%.
SMILES,MEKK3 PB1 HTS,MEKK2wt PB1 HTS,MEKK2 mut-MEK5,PREPL inhibitor,ATG4B inhibitor,UBC13 inh,MEKK2wt confirm,MEKK2mut-MEK5,MEKK3-MEK5 inh
COC(=O)c1ccc(NS(=O)(=O)N(C)C)cc1,103,101,3,-3,-1,-3,x,x,x
CCOc1ccc(S(=O)(=O)NC(C)C(=O)NCc2ccc3c(c2)OCO3)cc1 (stereo unspecified),97,96,-5,-4,4,2,x,x,x
Cc1ccc(NC(=O)CN(C)C(=O)c2cccnc2Nc2cccc(C(F)(F)F)c2)cc1,113,123,9,0,-11,-2,x,x,x
O=C(Nc1ccccc1)N(C1=NCCCCS1)c1cccc2ccccc12,127*,116,4,-2,-2,-17,102,4,98
CC(CCC(=O)NN)C1CCC2C3CCC4CC(O)CCC4(C)C3CCC12C (stereo unspecified),x,x,x,x,0,x,x,x,x
O=C(O)C1OC(C(=O)O)C(C(=O)O)C1C(=O)O (stereo unspecified),x,x,x,x,4,x,x,x,x
COc1ccc(-c2csc3ncnc(N4CCN(c5ccc(OC)cc5)CC4)c23)cc1,102,101,-3,25,0,-3,x,x,x
CC(CCc1ccccc1)NC(=O)C(=O)NCCc1ccccc1 (stereo unspecified),97,98,0,4,12,8,x,x,x
CCOC(=O)C1CCN(C(=O)c2cccc(NC(=O)C(CC)CC)c2)CC1,81*[inhibitor],81,-12,3,-7,2,100,0,100
O=C(O)CCS(=O)(=O)Cc1ccccc1F,2.0*[inhibitor],2.0*[inhibitor],-46,2,20,4,108,5,105
O=C(Cc1ccc(F)cc1)OCC(=O)N1CCN(S(=O)(=O)c2ccc(Cl)cc2)CC1,x,x,x,10,-2,-6,x,x,x
CNC(=S)N(Cc1ccc(OC)cc1)Cc1cc2ccc(C)cc2[nH]c1=O,73,69,-14,-3,-3,8,x,x,x
Cc1noc(C)c1S(=O)(=O)Nc1ccc2c(c1)C(=O)N([C@H](C)CO)C[C@@H](C)[C@@H](CN(C)Cc1ccc3c(c1)OCO3)O2,x,x,x,24,-4,8,x,x,x
COc1ccc(S(=O)(=O)N2CCC(C(=O)NC(c3nc4ccccc4[nH]3)C(C)C)CC2)cc1 (stereo unspecified),x,x,x,-1,-2,12,x,x,x
CSCCC(NC(=O)c1ccccc1Br)C(=O)NNC(=O)c1ccncc1 (stereo unspecified),x,x,x,8,-1,6,x,x,x
COc1cccc(OC)c1C(=O)OCc1c(-c2ccccc2)ncc2ccccc12,x,x,x,1,-2,-13,x,x,x
O=S(=O)(c1ccc(N2CCN(CCO)CC2)nc1)N1CCOCC1,x,x,x,13,-4,-6,x,x,x
CCCN1C(=O)C2(C(C(=O)c3ccc(C)o3)=C(O)C(=O)N2CCCOC)c2ccccc21 (stereo unspecified),90,93,-22,5,-11,-9,x,x,x
CCCc1cnc(NCCNCC(O)COc2ccc(Cl)c(Cl)c2)nc1 (stereo unspecified),106,144*,31,24,8,16,109,1,102
C#CCn1cc(C=C2C(=O)c3ccccc3C2=O)c2ccccc21,36*[inhibitor],80,-1,x,12,x,91,-4,101
Cc1nn(Cc2ccccc2)c(C)c1C(=O)N1CCN(S(=O)(=O)/C=C/c2ccccc2)CC1,x,x,x,7,-7,4,x,x,x
Cc1cc2ccccc2n1CCNC(=O)C(C)Oc1ccccc1 (stereo unspecified),80*[inhibitor],64*[inhibitor],-10,31,-28,18,49,-16,82
O=C(NN=C1CCN(Cc2ccccc2)CC1)C(O)c1ccccc1 (stereo unspecified),102,101,-2,1,-1,-4,x,x,x
O=C(NC(=S)N1CCOCC1)C12CCC3CC(CC(C3)C1)C2,134*,99,2,-2,-5,9,96,-4,100
COc1ccccc1N(CN1C(=O)c2ccccc2C1=O)C(=O)c1cccc(C)c1,141*,107,0,-15,3,-5,-3.0*[inhibitor],2,103
SMILES,MEKK3 PB1 HTS,MEKK2wt PB1 HTS,MEKK2 mut-MEK5,PREPL inhibitor,ATG4B inhibitor,UBC13 inh,MEKK2wt confirm,MEKK2mut-MEK5,MEKK3-MEK5 inh
Cc1ccc(S(=O)(=O)N(C)CC(=O)NNC(=O)CCS(=O)(=O)c2ccccc2)cc1,x,x,x,4,8,3,x,x,x
COc1ccc(NC(=O)C2CCCN(CCCc3ccccc3)C2)cc1OCC(C)C (stereo unspecified),110,139*,19,14,2,17,109,3,98
CC(C)C(NC(=O)CNC(=O)OC(C)(C)C)C(=O)NCc1ccc(Cl)cc1 (stereo unspecified),88,48*[inhibitor],-18,0,-8,-1,104,-3,98
COc1ccc(NC(=O)NC2CCN(C(C)C)CC2)c(OC)c1,97,99,-1,9,-13,8,x,x,x
Cc1ccc2c(c1)c1c(n2CC(O)Cn2nc(C)c(Br)c2C)CCCC1 (stereo unspecified),95,91,-6,6,3,-6,x,x,x
Cc1ccc(-n2cc(CNCCCn3cccn3)c(-c3cccc(C)c3)n2)cc1,104,138*,24,-18,7,8,143,15,104
COc1ccc(-c2c(C)n([O-])c3c([n+]2=O)CCCCC3)cc1,135*,104,-1,9,-3,1,103,2,102
NC(=O)NC(=O)COC(=O)c1cccnc1Nc1ccccc1F,65*[inhibitor],62*[inhibitor],-49,1,8,22,107,2,107
CCCCOc1cccc(C(=O)NC(=S)Nc2cccc(NC(=O)c3ccccc3Cl)c2)c1,137*,105,1,-1,4,-6,100,-3,102
COc1cc(OC)c(CN2CCc3c([nH]c4ccccc34)C2)cc1Br,103,122,30*,20,1,10,128,15,107
